# From PubChem BioAssay
# FLuc counter: inhibits or activates purified firefly luciferase, miR-21 counter-screen; Potency, µM (titrated, usually from 57.5 µM), for inactives: top-dose activity change, negative = inhibition, hits mostly inhibitors; P08659; purified FLuc, Km substrates, luminescence inhibition; 360,000 tested, 6.9% active;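 note: plate controls were vehicle for no effect and reference inhibitor for full effect; nearly all actives have a fitted effect of over 55% in size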
# Target sequence (P08659 whole entry, looked up): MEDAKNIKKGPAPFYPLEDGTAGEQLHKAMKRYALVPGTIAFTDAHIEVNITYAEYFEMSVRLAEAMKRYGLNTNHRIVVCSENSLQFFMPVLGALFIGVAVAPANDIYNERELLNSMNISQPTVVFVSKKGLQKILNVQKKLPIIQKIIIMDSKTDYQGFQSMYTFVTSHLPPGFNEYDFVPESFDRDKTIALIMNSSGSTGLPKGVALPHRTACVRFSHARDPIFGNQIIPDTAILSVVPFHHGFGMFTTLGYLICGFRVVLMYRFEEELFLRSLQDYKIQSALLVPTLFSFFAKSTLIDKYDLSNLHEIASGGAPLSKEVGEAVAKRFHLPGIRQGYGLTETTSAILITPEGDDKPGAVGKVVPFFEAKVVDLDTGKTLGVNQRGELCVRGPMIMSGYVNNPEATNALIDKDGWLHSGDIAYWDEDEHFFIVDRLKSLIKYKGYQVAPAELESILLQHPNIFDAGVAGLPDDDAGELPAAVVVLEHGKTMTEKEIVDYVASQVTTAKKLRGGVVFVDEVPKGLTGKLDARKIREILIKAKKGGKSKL
#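 Biochemical qHTS of compounds, final roughly 60 µM downward over six points, against 10 nM purified firefly luciferase using Km concentrations of substrates (10 uM D-luciferin, 10 uM ATP) in Tris acetate pH 7.5 buffer; luminescence output.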
# ELG1 genotox: inducers of genotoxicity in HEK293T ELG1-luciferase cells. HEK293T ELG1-luciferase reporter, luminescence, 16 h. Potency, µM (top dose mostly 46 µM), for the others: at the top dose activity change, positive = activation, usual class: activators. 330,000 tested, 1.3% active. AID 504466; note: % of control where 0% means no effect; nearly all actives have a fitted effect of over 60% in size
#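 Quantitative HTS format in 1536-well plates. HEK293T ELG1-luciferase reporter cells receive test compound and are incubated 16 hr at 37 °C, 5% CO2; ONE-Glo added, 30 min room temperature, then luminescence read.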
# Rab9 prom act: activators of Rab9 promoter | Huh7 Rab9 promoter-luciferase reporter, luminescence, 24 h | Potency, µM (top dose mostly 9.22 µM), inactives show at the highest dose activation, negative = inhibition, most hits filed as activators | 320,000 tested, 2.8% active | AID 485297; note: % of control where 0% means no effect; nearly all actives have a fitted effect of over 60% in size
#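 Promoter activation is measured as luciferase luminescence in Huh7 cells stably transfected with a Rab9 promoter–luciferase construct, following 24 h compound exposure at 37 °C and 10 min reagent incubation at ambient temperature.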
# SMN2 splice up: SMN2 splice variant enhancement; HEK293 SMN2-luciferase splicing reporter, luminescence, 30-36 h; Potency, µM (top dose mostly 46.1 µM), inactives show at the highest dose activity change, positive = activation, most hits filed as activators; 210,000 tested, 2.8% active; note: % of control where 0% means no effect; nearly all actives have a fitted effect of over 55% in size
#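 qHTS luciferase splicing reporter: luminescence rises when SMN2 exon 7 is included in transfected HEK293 cells. Compound exposure lasted 30-36 h at 37C, with 4.5 mM final sodium butyrate as control, followed by a ONE-Glo read.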
# NPC1 promoter act: NPC1 promoter activation. 320,000 tested, 2.4% active. AID 485313. Potency, µM (top dose mostly 9.22 µM), for inactives: top-dose activation, usual class: activators. Huh7 NPC1 promoter luciferase reporter, 24 h; note: % of control where 0% means no effect; nearly all actives have a fitted effect of over 60% in size
#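 Readout is luciferase luminescence, reflecting NPC1 promoter activation in stably transfected Huh7 cells after 24 h compound exposure at 37 °C in reduced-serum medium with 10% FBS.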
# An asterisk follows results filed as active; u = inconclusive; x = no result shown. Only some compounds are listed: those with a hit (about 7.5% of all), similar ones and a draw of the others. Calls come from the whole dose curve; as a rule, active = well fitted curve in the direction sought with a large enough effect; inconclusive = small, poorly fitted or top-dose-only effect, or another doubt; inactive = no such curve, though single readings can be large; an effect the other way counts as inactive or inconclusive. Potency is the fitted concentration of half-maximal effect.
SMILES,FLuc counter,ELG1 genotox,Rab9 prom act,SMN2 splice up,NPC1 promoter act
O=C1NC(=Nc2ccccc2)S/C1=C/c1cccs1,11µM*,u,u,u,u
CCOC(=O)c1sc(NC(=O)CC2OC(=O)c3ccccc32)nc1C (configuration not stated),u,2%,0%,x,-3%
CC(C)c1ccc(NC(=O)NN2CCOCC2)cc1,27µM*,16µM*,3.5µM*,13µM*,3.2µM*
CCCN(CC(=O)Nc1ccccc1C)C(=O)c1ccc(-c2ccc([N+](=O)[O-])cc2)o1,1%,0%,-3%,x,-1%
COc1ccc(NC(=O)c2cc(-c3cccs3)on2)cc1,u,16µM*,-3%,x,1%
CC(C)Nc1cc(C(C)(C)C)nc2c(-c3ccccc3)cnn12,11µM*,u,2.8µM*,x,u
CCOc1ccc2ccccc2c1/C=N/NC(=O)c1ccncc1,13µM*,10%,0%,x,0%
CCN(CC)CCN1C(=O)C(=O)/C(=C(/O)c2ccc(OC)cc2)C1c1ccco1 (configuration not stated),u,3%,6%,x,15%
O=C(CN1CCN(C(=O)c2cccs2)CC1)NC1CCCCC1,7%,-7%,3%,-38%,-1%
COc1cc(/C=N/Nc2nc3ccccc3[nH]c2=O)ccc1O,15µM*,-3%,2%,u,9%
CCN=C1NN=C(c2cc(C)n(Cc3ccco3)c2C)CS1,0.21µM*,u,-19%,-82%,-20%
CC1CCCC(C)N1C(=O)CN1C(=O)C(C)(C)Oc2ccc(C(=O)NC3CCCCC3)cc21 (configuration not stated),10%,x,x,-11%,x
Cc1noc(NS(=O)(=O)c2ccc(N/C=C\C(=O)c3ccncc3)cc2)c1C,-1%,-4%,9%,-4%,-3%
O=C(NNC(=O)c1cccs1)c1cccnc1,6%,1%,3%,x,2%
CCOC(=O)/C(=N\Nc1ccc(OC)cc1)c1csc(Nc2ccccc2)n1,9.5µM*,11%,-3%,2%,1%
CCN1N=C(c2ccccc2)Cn2c1nc1ccccc12,-19%,-5%,1%,3%,20%
O=C(Nc1cccc(-c2nc3ccccc3o2)c1)C(F)(F)F,u,x,x,2%,x
Cc1cc2oc(=O)c(CC(=O)O)c(C)c2c2occ(C(C)(C)C)c12,21µM*,20%,15%,x,u
CCOC(=O)c1ccc2nc(NC(=O)C(C)C)sc2c1,9.5µM*,u,3.5µM*,11µM*,1.1µM*
COc1cc(C(=O)NCc2ccc(OCCN(C)C)cc2)cc(OC)c1OC,4%,23µM*,-1%,u,-4%
Cc1cc(N2CCOCC2)ccc1/C=C1\NC(=O)N(CC(=O)Nc2ccc(F)cc2)C1=O,u,13%,u,18%,u
O=C(CCCCCNC(=O)c1ccccc1)N/N=C/c1ccc(F)cc1,-1%,8%,1%,8%,1%
CCc1nnc(N/N=C/c2ccccc2Cl)n1N,-24%,3%,-5%,-5%,2%
Cc1cc(C)nc(Nc2n[nH]c(-c3ccccc3Br)n2)n1,9.5µM*,18µM*,u,81%,u
CCN(CC)c1ccc(CNc2ccc(Br)cn2)cc1,u,10µM*,26%,u,u
SMILES,FLuc counter,ELG1 genotox,Rab9 prom act,SMN2 splice up,NPC1 promoter act
CNS(=O)(=O)c1cccc(C(=O)OCC(=O)c2cc(C)n(-c3ccc4c(c3)OCO4)c2C)c1,u,11%,-3%,-24%,-1%
CCCOn1nnnc1-c1ccccc1,4%,4%,0%,-15%,1%
CCCC(=O)N/N=C1\CS(=O)(=O)N(C)c2ccsc21,0%,1%,0%,-13%,7%
Cc1nc(NC(=O)/C=C/c2ccccc2)sc1C(=O)Nc1cccc(Cl)c1,3%,8%,-3%,-4%,-6%
Cc1[nH]c2ccccc2c1N=Nc1cccc(C(=O)O)c1,11µM*,19%,2.2µM*,13µM*,3.2µM*
C/C(=N/NC(=O)c1ccncc1)c1c[nH]c2ccccc12,-7%,3%,2%,-5%,-2%
O=C(CSc1nc(-c2cccc(F)c2)[nH]c1-c1ccccc1)Nc1ccc2c(c1)OCCO2,u,x,x,37%,x
O=C(CSc1nnc(-c2ccccc2F)o1)Nc1ccccc1Cl,1%,x,x,x,x
C=CCCCCCCCCC(=O)NNC1=CC(=O)CC(C)(C)C1,0%,1%,5%,3%,11%
Cc1ccc(-c2nn3c(C)nnc3c3ccccc23)cc1S(=O)(=O)NCc1ccccc1,-1%,3%,3%,-7%,-4%
O=C(CCC(=O)c1ccc(Oc2ccccc2)cc1)Nc1cccc(Cl)c1,1%,1%,-1%,0%,0%
Cc1c(NS(=O)(=O)c2cccs2)cccc1-c1nc2cccnc2s1,19µM*,-4%,13%,x,-2%
CCOC(=O)c1ccc(NC(=O)CCc2nc(-c3ccc(C)cc3)no2)cc1,1%,23µM*,8%,-101%,-2%
O=C(c1ccco1)N1N=C(c2ccc(Cl)cc2)CC1c1ccco1 (configuration not stated),u,-2%,-1%,x,-2%
Nc1ccc(/C=C/C(=O)c2ccco2)cc1,6µM*,u,u,14%,14%
Brc1ccc(-c2csc(N3CCc4ccccc4C3)n2)cc1,u,0%,-7%,-6%,0%
COc1cccc(-c2cc(=O)c3cc(NC(C)=O)ccc3[nH]2)c1,u,u,2%,u,-9%
COc1ccc(C(=O)Nc2cc(C(C)C)c(O)c(S(=O)(=O)c3ccc(OC)cc3)c2C)cc1,u,x,x,16µM*,x
CN(C)S(=O)(=O)c1ccc(C(=O)NCc2ccccc2)cc1,2%,5%,0%,0%,-2%
Cc1ccc(SCC(=O)NNC(=O)c2ccccc2)cc1C,6%,-2%,2%,x,-6%
OCCOCCNc1ncnc2c1cnn2-c1ccc(Cl)cc1,9.5µM*,0%,0.89µM*,-9%,1.1µM*
O=C(COc1ccc2ccc(=O)oc2c1)Nc1ccc(N2CCOCC2)cc1,3%,7%,-1%,-7%,4%
Cc1cc(=O)oc2c(C)c(OC(C)C(=O)NCC3CCC(C(=O)O)CC3)ccc12 (configuration not stated),-1%,1%,-1%,x,6%
O=C(Nc1ccc(F)c(Cl)c1)c1cccnc1,2%,10%,8%,x,7%
CN1C(=O)c2ccc(C(=O)Nc3ccc4c(c3)OCO4)cc2C1=O,2.4µM*,u,12%,x,15%
